VP16 counter: Gal4-VP16 reporter inhibition counter-screen | Drosophila S2 Gal4-VP16 UAS-luciferase, luminescence, 20 h | Potency, µM (series often up to 53.6 µM), without a hit: at the highest dose activity, negative = inhibition, actives largely listed as inhibitors | 3.5% of 310,000 active;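 also: Gal4-VP16 expression switched on by copper sulfate through the metallothionein promoter; potency is read from the fitted curve at half-maximal effect; nearly all actives have a fitted effect of over 50% in size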
TDP1 cell CPT: growth inhibition of DT40 Tdp1-/-;hTDP1 cells with camptothecin (screen for TDP1 inhibitors); Potency, µM (titrated, usually from 46.2 µM), for inactives: at the top dose activity change, negative = growth inhibition, most hits filed as inhibitors; chicken DT40 Tdp1-/-;hTDP1 cells + 20 nM CPT, ATP luminescence, 48 h; AID 686979; 12% of 420,000 active; also: potency is read from the fitted curve at half-maximal effect; nearly all actives have a fitted effect of over 55% in size
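Cell growth measured by CellTiter-Glo luminescence after a minimum 48 h, 37 C compound exposure with 20 nM CPT in Tdp1-knockout DT40 cells stably expressing hTDP1, seeded 400/well; qHTS titration format.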
IL-1B inflam inh: blocks inflammasome-driven IL-1 beta release; THP-1 LPS/ATP IL-1B secretion, AlphaLISA, 16 h; stronger effect = lower value; activity change, % at 57.5 µM; 4.7% of 360,000 active; in the data active = activity change below about -50%; inconclusive = mostly about -30% to -49%
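THP-1 cells pretreated 1 hr with compounds (up to 57.5 uM final), then stimulated with LPS (250 ng/mL final) plus ATP (1.25 mM final); secreted IL-1B measured by AlphaLISA after 16 hr, decreased signal indicating inhibition.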
RORgamma inh: inhibitors of mouse ROR gamma transcriptional activity. Potency, µM (doses to about 53.6 µM), inactives show at the top dose activity change, negative = inhibition, usual class: inhibitors. P51450. 5.4% of 310,000 active. Drosophila S2 Gal4-RORgamma UAS-luciferase reporter, 20 h. AID 2551; also: potency is read from the fitted curve at half-maximal effect; nearly all actives have a fitted effect of over 60% in size
Target sequence (P51450 whole entry, looked up, the tested form may be a part): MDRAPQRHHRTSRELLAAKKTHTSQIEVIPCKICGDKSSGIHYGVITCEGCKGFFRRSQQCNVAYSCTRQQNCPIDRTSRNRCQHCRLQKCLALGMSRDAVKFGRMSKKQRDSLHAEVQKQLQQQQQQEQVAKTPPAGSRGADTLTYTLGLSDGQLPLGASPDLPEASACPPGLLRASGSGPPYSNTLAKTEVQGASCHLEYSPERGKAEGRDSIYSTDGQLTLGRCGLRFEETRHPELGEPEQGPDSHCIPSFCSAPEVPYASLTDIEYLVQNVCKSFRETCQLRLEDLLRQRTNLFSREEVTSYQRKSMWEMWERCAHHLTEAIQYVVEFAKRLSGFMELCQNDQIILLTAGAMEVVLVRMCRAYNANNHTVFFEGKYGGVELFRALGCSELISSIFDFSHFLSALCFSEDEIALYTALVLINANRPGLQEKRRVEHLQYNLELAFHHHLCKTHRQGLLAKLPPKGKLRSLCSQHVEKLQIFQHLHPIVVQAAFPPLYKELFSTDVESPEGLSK
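Drosophila Schneider cells stably carrying a metallothionein-driven Gal4 DBD–ROR gamma fusion and a UAS-Photinus luciferase reporter were exposed to compound for 1 hr, then induced with copper sulfate (700 uM final) for 20 hr at ambient temperature before luminescence reading.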
ELG1 DNA repair: inhibitors of ELG1-dependent DNA repair in HEK293T cells; HEK293T ELG1-luciferase reporter, luminescence, 16 h; DNA damage induced by 5-fluorouridine; Potency, µM (highest dose often 46.1 µM), inactives show at the top dose activity change, negative = inhibition, hits mostly inhibitors; 2.3% of 330,000 active; also: potency is read from the fitted curve at half-maximal effect; nearly all actives have a fitted effect of over 55% in size
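DMSO vehicle served as the neutral condition. Each well held 2,000 cells given 5-fluorouridine plus compound; after 16 hr at 37 °C/5% CO2, ONE-Glo was added and luciferase measured 30 min later.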
TDP1 cell noCPT: qHTS for Inhibitors of human tyrosyl-DNA phosphodiesterase 1 (TDP1): qHTS in cells in absence of CPT; Potency, µM (series often up to 46.2 µM), for inactives: at the top dose activity change, negative = growth inhibition, hits mostly inhibitors; 15% of 420,000 active; DT40 Tdp1-/- hTDP1 cells, no CPT, ATP luminescence, 48 h; also: potency is read from the fitted curve at half-maximal effect; nearly all actives have a fitted effect of over 55% in size
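Stably hTDP1-transfected Tdp1-null chicken DT40 cells were treated with library compounds minus camptothecin and grown for at least 48 hr at 37 °C, after which cellular ATP was quantified by luminescence.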
Numbers without * were called inactive; i = inactive; ? = inconclusive; · = not tested or not shown; [ ] = dose if it differs, or a comment. The list is not random: actives were taken first. Their share in the collection is about 21%. Unless noted, calls follow the shape of the dose curve; as a rule, active = well fitted curve in the direction sought with a large enough effect; inconclusive = small, poorly fitted or top-dose-only effect, or another doubt; inactive = no such curve, though single readings can be large; an effect the other way counts as inactive or inconclusive. % is scaled to controls: 0 for no effect and ±100 for the full control effect.

SMILES | VP16 counter | TDP1 cell CPT | IL-1B inflam inh | RORgamma inh | ELG1 DNA repair | TDP1 cell noCPT
CC1CCN(C2(O)C(=O)Nc3ccc([N+](=O)[O-])cc32)CC1 (stereo not drawn) | -5.6% | -10.4% | 1.4 | -7.1% | 10.3% | -24.1%
CN1CCN(C(CNC(=O)C(=O)Nc2ccc3c(c2)OCO3)c2ccc(F)cc2)CC1 (stereo not drawn) | · | 7.1% | ? | · | 1.4% | -20.7%
O=C(Nc1nnc([C@@H]2C[C@H](O)[C@@H](CO)O2)s1)Nc1cccc(Cl)c1Cl | · | -24.0% | 22.5 | · | · | -1.4%
O=C(NC1CCCCC1)C(c1ccc(-c2ccccc2)cc1)n1c(=O)c(-c2ccco2)nc2ccccc21 (stereo not drawn) | · | ? | 19.7 | · | · | 14.6µM*
CCOc1ccc(CNC(=O)c2cccn2-c2nnc(N3CCCCC3)s2)cc1OC | · | 25.9µM* | · | · | · | 16.4µM*
COc1cccc(-c2ccc3ncnc(NCCNC(C)=O)c3c2)c1 | -11.8% | 14.6µM* | · | 20.8% | · | ?
c1ccc(N2CCN(c3ncccn3)CC2)cc1 | 0.4% | -2.1% | -5.8 | 20.6% | ? | -15.7%
Cc1cc2cc(CCNC(=O)C3c4ccccc4Oc4ccccc43)c(=O)[nH]c2cc1C | 0.4% | · | · | 12.5% | 12.6% | ·
CC(C)(C)NCC(O)COc1c(F)cc(Br)cc1F (stereo not drawn) | -2.0% | -1.4% | 37.3 | 13.7% | -8.6% | -10.6%
Cc1ccccc1NC(=S)N(Cc1ccco1)C(C)c1ccccn1 (stereo not drawn) | ? | -13.5% | 4.9 | 12.6µM* | 13.2% | ?
COc1ccc(/C(C)=N/NC(=O)c2ccncc2)cc1 | -8.3% | 11.1% | 19.0 | -17.7% | 13.3% | 11.1%
COC(=O)c1ccc(Nc2cc(C)nc3nc(C)nn23)cc1 | -11.3% | 1.0% | 11.6 | -6.4% | ? | -3.8%
COc1ccccc1CNS(=O)(=O)c1ccc(NC(C)=O)cc1 | -8.7% | -27.8% | 23.0 | ? | -9.9% | ?
O=C(/C=C/c1ccccn1)c1cc(Cl)cc(Cl)c1O | -2.6% | ? | -80.4* | 4.9% | 0.0% | ?
CCOC(=O)c1cnn(-c2cc(C(C)(C)C)nc3c(-c4ccccc4)c(C)nn23)c1N | 0.8% | ? | -1.5 | -22.0% | 3.9% | -10.9%
CNNC(=S)Nc1ccc(Cl)cc1 | 16.0% | 1.9% | -0.6 | ? | 15.2% | -8.3%
O=c1c(-c2ccc(Cl)cc2)nc2cnc(N3CCOCC3)nc2n1Cc1ccc(F)cc1 | 0.8% | 2.4% | · | -32.2% | · | 23.5%
CCn1c(SC)nc2cc(S(=O)(=O)N3CCCCC3)ccc21 | · | 1.64µM* | -11.5 | · | 2.3% | -24.7%
CC(NC(=O)CSc1nc2c(c(C(F)(F)F)n1)CCc1ccccc1-2)c1ccccc1 (stereo not drawn) | ? | ? | -16.2 | ? | -21.6% | 23.1µM*
CCc1nc2c(OCC(=O)C(C)(C)C)cccn2c1N(C)C(=O)C1CC1 | · | -1.0% | 1.8 | · | · | -22.9%
Cc1cc(Cl)ccc1NC(=O)CN1C(=O)C(=O)c2ccccc21 | · | 5.8µM* | · | · | · | 4.11µM*
O=C(c1ccc(-c2ccccc2)c(F)c1)C1CCCN(C(=O)c2cncs2)C1 (stereo not drawn) | ? | ? | ? | ? | -9.5% | 13µM*
COC(=O)N1C(C)=Cc2ccccc2C1CC(C)=O (stereo not drawn) | 0.5% | · | · | -5.8% | · | ·
Cc1c(OCC(=O)NCC(O)c2ccccc2)ccc2c(-c3ccccc3)cc(=O)oc12 (stereo not drawn) | -10.1% | ? | -62.6* | ? | ? | ?
O=C(Nc1ccccc1Oc1ccccc1)c1cccs1 | 0.3% | 4.9% | 21.4 | 30.7% | -8.0% | -10.1%
SMILES | VP16 counter | TDP1 cell CPT | IL-1B inflam inh | RORgamma inh | ELG1 DNA repair | TDP1 cell noCPT
COc1ccc(OC)c(NC(=S)NCCC(c2ccccc2)c2ccccc2)c1 | · | ? | -3.2 | · | · | 14.6µM*
NCCc1cnc(-c2cccc(C(F)(F)F)c2)[nH]1 | 4.6% | · | · | 2.1% | · | ·
O=C(NCc1ccccn1)c1cccc(S(=O)(=O)N2CCc3ccccc32)c1 | · | ? | 8.1 | · | ? | ?
CCCCN1C(=O)C(O)(CC(=O)c2ccc(C(C)(C)C)cc2)c2ccccc21 (stereo not drawn) | · | 20.6µM* | · | · | · | 14.6µM*
Cc1noc(C)c1NC(=O)N(C)C[C@H]1OCc2cnnn2CCCC(=O)N([C@@H](C)CO)C[C@H]1C | · | 1.3% | 18.7 | · | · | -20.9%
CCOc1ccc(-c2cc3nc(C4CCN(C(=O)OC(C)(C)C)CC4)c(C(=O)Nc4c(C)cccc4C)cn3n2)cc1 | · | 14.6µM* | · | · | · | 13µM*
c1ccc2c(C3OCC4(CCCCC4)CO3)cccc2c1 | · | -20.9% | 54.7 | · | · | ?
CCOc1cc([N+](=O)[O-])cc2c1C(=O)Nc1ccccc1O2 | -0.3% | ? | -8.8 | 8.0% | 7.3µM* | ?
Cc1ccc(C(=O)CC2(O)C(=O)N(Cc3ccccc3)c3ccccc32)c(C)c1 (stereo not drawn) | · | 23.1µM* | · | · | · | ?
N#CCCn1c(=O)cnc2cnc(Oc3ccccc3)nc21 | -6.1% | -6.3% | · | 2.3% | · | -1.0%
O=C(CS(=O)Cc1ccccc1Cl)Nc1ccccc1Cl (stereo not drawn) | 1.7% | 10.7% | 3.8 | 15.8% | -12.5% | 1.1%
CC(C)C(NC(=O)Cc1ccccc1)C(=O)N1CCN(c2cccc(Cl)c2)CC1 (stereo not drawn) | · | 4.61µM* | -4.2 | · | ? | 3.26µM*
COc1ccc(-c2cc3nc(C)c(CCC(=O)N4CCN(c5cccc(Cl)c5)CC4)c(C)n3n2)c(OC)c1 | · | 2.59µM* | · | · | · | 5.8µM*
CC(=O)Nc1ccc(S(=O)(=O)NNC(=O)c2cc3c4ccccc4n(C)c3s2)cc1 | ? | 5.17µM* | -5.1 | -20.1% | ? | 5.17µM*
CCCCCCCCC1=NCCc2c1[nH]c1ccccc21 | 2.9% | ? | -94.1* | -23.5% | -15.6% | 20.6µM*
Cc1ccc(CN2CCCN(Cc3c(C)cc(C)cc3C)S2(=O)=O)cc1 | 4.1% | 3.8% | 3.3 | -8.8% | -18.6% | ?
CS(=O)(=O)N1CCN(c2nc(-c3cccs3)nc3ccccc23)CC1 | · | 15.8µM* | · | · | · | 11.2µM*
O=C(CSc1nc2c(c(C(F)(F)F)n1)CCc1ccccc1-2)NCc1ccco1 | -10.3% | 16.4µM* | 28.7 | 19.0% | -5.4% | 25.9µM*
COc1ccc(-c2csc(NCc3ccco3)n2)cc1C | -24.8% | -27.0% | -51.7* | ? | ? | ?
Cc1ccc(SCCC(=O)Nc2ccc(Br)c(C)c2)cc1 | -11.3% | 7.1% | -107.6* | 39.1% | 0.1% | 5.5%
Cc1ccc(N(CC(=O)Nc2cc(C)ccc2C)S(C)(=O)=O)cc1 | -3.2% | 24.1% | -11.8 | 23.4%[1.91 µM] | -1.0% | -10.3%

Screening data: PubChem, National Center for Advancing Translational Sciences (NCATS)
